Assay results taken from PubChem BioAssay (NCI).
The panel holds about 79,000 compounds, 15% with a hit somewhere; the sample as a whole holds those more often. Activity calls are given as the source filed them. Cut-off read from the data, not from the text of the source: active = growth inhibition above about 70%; inactive = the rest.

Key:
[1] = NCI Yeast Anticancer Drug Screen. Data for the wt1 strain (AID 149);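 note: 0% = growth of vehicle-treated wt1 cultures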; details: S. cerevisiae wt1 strain (SPY 50644) growth inhibition, hits give high values
Method in brief: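 Yeast wt1 strain exposed to compounds; growth inhibition measured relative to vehicle-treated controls.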

[2] = NCI Yeast Anticancer Drug Screen. Data for the rad50EPP+ strain (AID 151);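 note: 0% = growth of vehicle-treated control cultures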; details: S. cerevisiae rad50 mutant strain, hits give high values
Method in brief: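 Compounds were applied to the rad50EPP+ yeast strain, which bears a defined DNA repair alteration, and growth inhibition was determined relative to vehicle-treated cultures.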

[3] = NCI Yeast Anticancer Drug Screen. Data for the rad50 strain (AID 155);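 note: 0% = growth of vehicle-only cultures of the same strain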; details: S. cerevisiae rad50 strain growth inhibition, hits give high values
Method in brief: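 Yeast carrying a defined DNA repair defect were exposed to test compounds, and growth was compared with vehicle-treated controls to give percent inhibition.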

[4] = NCI Yeast Anticancer Drug Screen. Data for the mec2-1 strain (AID 157); details: S. cerevisiae mec2-1 strain, hits give high values
Method in brief: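 Strain: mec2-1 (DNA repair/cell cycle alteration). Compound exposure, then growth measured; inhibition expressed relative to vehicle.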

[5] = NCI Yeast Anticancer Drug Screen. Data for the rad14 strain (AID 159);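 note: 0% = growth of vehicle-treated control cultures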; details: S. cerevisiae rad14 strain growth inhibition, hits give high values
Method in brief: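 Yeast cells carrying a defined DNA-repair defect were exposed to compounds, and growth inhibition was calculated relative to vehicle-treated control cultures.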

[6] = NCI Yeast Anticancer Drug Screen. Data for the sgs1 mgt1 strain (AID 161);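 note: 0% = growth of cultures given vehicle only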; details: S. cerevisiae sgs1 mgt1 strain, hits give high values
Method in brief: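 Genetically altered yeast, compound exposure, growth inhibition relative to vehicle.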

[7] = NCI Yeast Anticancer Drug Screen. Data for the CLN2oe strain (AID 163);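 note: 0% = growth of vehicle-only control cultures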; details: S. cerevisiae CLN2oe strain, hits give high values
Method in brief: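 Growth of a genetically modified yeast strain is measured after compound exposure and compared with cultures given vehicle alone.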

[8] = NCI Yeast Anticancer Drug Screen. Data for the cln2 rad14 strain (AID 165);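 note: 0% = growth equal to vehicle treated cultures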; details: S. cerevisiae cln2 rad14 strain, hits give high values
Method in brief: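 Compounds are applied to the cln2 rad14 yeast strain, and growth is then compared with that of vehicle-treated cultures to give inhibition.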

[9] = NCI Yeast Anticancer Drug Screen. Data for the bub3 strain (AID 167); details: S. cerevisiae bub3 mutant strain, hits give high values
Method in brief: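 Compounds were applied to a genetically altered yeast strain carrying a cell-cycle control defect. Growth inhibition was scored against vehicle-treated controls.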

[10] = NCI Yeast Anticancer Drug Screen. Data for the wt2 strain (AID 169);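 note: 0% = growth of vehicle-treated yeast cultures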; details: S. cerevisiae wt2 strain growth inhibition, hits give high values
Method in brief: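 This strain belongs to a panel of yeast strains with defined genetic alterations in DNA damage repair or cell cycle control. Compounds are applied, and growth inhibition is measured against vehicle-treated cultures.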

[11] = NCI Yeast Anticancer Drug Screen. Data for the mlh1 strain (AID 171);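 note: 0% = growth of vehicle-treated control cultures of the same strain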; details: S. cerevisiae mlh1 strain growth inhibition, hits give high values
Method in brief: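 Growth of the mutant yeast strain after compound exposure, expressed as inhibition relative to vehicle-only controls.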

[12] = NCI Yeast Anticancer Drug Screen. Data for the sgs1 strain (AID 173);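 note: 0% = growth of vehicle-only control cultures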; details: S. cerevisiae sgs1 mutant, hits give high values
Method in brief: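 Growth of a yeast strain bearing a defined genetic alteration is measured after compound treatment. Inhibition is expressed relative to vehicle-only controls.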

[13] = NCI Yeast Anticancer Drug Screen. Data for the mlh1 rad18 strain (AID 175); details: S. cerevisiae mlh1 rad18 strain growth inhibition, hits give high values
Method in brief: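 Read-out is yeast growth inhibition, calculated against vehicle-only controls. The compound was applied to a strain engineered with DNA damage repair alterations.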

[14] = NCI Yeast Anticancer Drug Screen. Data for the rad18 strain (AID 177); details: S. cerevisiae rad18 mutant growth inhibition, hits give high values
Method in brief: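 Growth of the mutant yeast strain after compound exposure, normalised to vehicle-only cultures.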

[15] = NCI Yeast Anticancer Drug Screen. Data for the mgt1 strain (AID 153); details: S. cerevisiae mgt1 mutant growth inhibition, hits give high values
Method in brief: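 Strain: mgt1 yeast, one of a set carrying defined DNA damage repair or cell cycle control alterations. Compound-treated growth compared with vehicle.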

[16] = at 5.0 µM (retest, dose inferred, filed as 0.5)
[17] = at 50.0 µM (retest, dose inferred, filed as 5.0)

Measured: growth inhibition

COc1cc(C2C3=C(COC3=O)Oc3cc4c(cc32)OCO4)cc(OC)c1O (stereo unspecified)
active: [3]; at 1.2 µM 88% | [3]; at 3.7 µM 88% | [3]; at 11.0 µM 92% | [3]; at 33.0 µM 92% | [3]; [17] 97% | [3]; at 50.0 µM 70% | [3]; at 100.0 µM 93% | [13]; at 50.0 µM 72.7%
inactive: [1]; at 1.2 µM 1% | [1]; at 3.7 µM 2% | [1]; at 11.0 µM 3% | [1]; at 33.0 µM 6% | [1]; at 100.0 µM 8% | [2]; at 1.2 µM -2% | [2]; at 3.7 µM 0% | [2]; at 11.0 µM 1% | [2]; at 33.0 µM -3% | [2]; at 100.0 µM 0% | [3]; [16] 14% | [4]; at 1.2 µM 12% | [4]; at 3.7 µM 7% | [4]; [16] -24% | [4]; at 11.0 µM 18% | [4]; at 33.0 µM 25% | [4]; [17] 39% | [4]; at 50.0 µM 59.1% | [4]; at 100.0 µM 29% | [5]; at 1.2 µM 5% | [5]; at 3.7 µM 5% | [5]; at 11.0 µM 16% | [5]; at 33.0 µM 12% | [5]; at 100.0 µM 15% | [6]; [16] -3% | [6]; [17] 47% | [6]; at 50.0 µM 36.7% | [7]; at 1.2 µM 0% | [7]; at 3.7 µM -3% | [7]; at 11.0 µM 5% | [7]; at 33.0 µM 17% | [7]; at 100.0 µM 21% | [8]; [16] 8% | [8]; [17] 51% | [8]; at 50.0 µM 55.1% | [9]; at 1.2 µM 1% | [9]; at 3.7 µM -1% | [9]; [16] -18% | [9]; at 11.0 µM 14% | [9]; at 33.0 µM 10% | [9]; [17] 9% | [9]; at 50.0 µM 23.3% | [9]; at 100.0 µM 13% | [10]; at 1.2 µM 2% | [10]; at 3.7 µM 1% | [10]; at 11.0 µM 5% | [10]; at 33.0 µM 6% | [10]; at 100.0 µM 8% | [11]; at 1.2 µM 3% | [11]; at 3.7 µM 0% | [11]; at 11.0 µM 8% | [11]; at 33.0 µM 10% | [11]; at 100.0 µM 10% | [12]; at 1.2 µM 13% | [12]; at 3.7 µM 10% | [12]; at 11.0 µM 22% | [12]; at 33.0 µM 26% | [12]; at 100.0 µM 28% | [13]; [16] -10% | [13]; [17] 58% | [14]; at 1.2 µM 11% | [14]; at 3.7 µM 11% | [14]; at 11.0 µM 19% | [14]; at 33.0 µM 9% | [14]; at 100.0 µM 24%

CC1=CC(=O)C=CC1=Nc1cc(Cl)c(O)c(Cl)c1
inactive: [1]; at 1.2 µM -30% | [1]; at 3.7 µM -24% | [1]; at 11.0 µM -12% | [1]; at 33.0 µM 52% | [2]; at 1.2 µM -31% | [2]; at 3.7 µM -15% | [2]; at 11.0 µM -16% | [2]; at 33.0 µM 27% | [15]; at 1.2 µM -4% | [15]; at 3.7 µM 4% | [15]; at 11.0 µM 9% | [15]; at 33.0 µM 40% | [3]; at 1.2 µM -2% | [3]; at 3.7 µM 8% | [3]; [16] 55% | [3]; at 11.0 µM 8% | [3]; at 33.0 µM 62% | [3]; [17] 53% | [4]; at 1.2 µM -21% | [4]; at 3.7 µM -16% | [4]; [16] 63% | [4]; at 11.0 µM -4% | [4]; at 33.0 µM 55% | [4]; [17] 48% | [5]; at 1.2 µM -43% | [5]; at 3.7 µM -31% | [5]; at 11.0 µM -30% | [5]; at 33.0 µM 38% | [6]; [16] -4% | [7]; at 1.2 µM -2% | [7]; at 3.7 µM -9% | [7]; at 11.0 µM 22% | [7]; at 33.0 µM 45% | [8]; [16] 48% | [9]; at 1.2 µM 7% | [9]; at 3.7 µM 11% | [9]; [16] 45% | [9]; at 11.0 µM 8% | [9]; at 33.0 µM 49% | [10]; at 1.2 µM -31% | [10]; at 3.7 µM -20% | [10]; at 11.0 µM -14% | [10]; at 33.0 µM 30% | [11]; at 1.2 µM -51% | [11]; at 3.7 µM -24% | [11]; at 11.0 µM -21% | [11]; at 33.0 µM 10% | [12]; at 1.2 µM -50% | [12]; at 3.7 µM -42% | [12]; at 11.0 µM -17% | [12]; at 33.0 µM 43% | [13]; [16] 40% | [13]; [17] 48% | [14]; at 1.2 µM -11% | [14]; at 3.7 µM -10% | [14]; at 11.0 µM -9% | [14]; at 33.0 µM 60%
active: [1]; at 100.0 µM 93% | [2]; at 100.0 µM 70% | [15]; at 100.0 µM 94% | [3]; at 50.0 µM 81.4% | [3]; at 100.0 µM 91% | [4]; at 50.0 µM 79.3% | [4]; at 100.0 µM 93% | [5]; at 100.0 µM 89% | [6]; [17] 93% | [6]; at 50.0 µM 83.7% | [7]; at 100.0 µM 90% | [8]; [17] 94% | [8]; at 50.0 µM 77.2% | [9]; [17] 91% | [9]; at 50.0 µM 83% | [9]; at 100.0 µM 92% | [10]; at 100.0 µM 94% | [11]; at 100.0 µM 91% | [12]; at 100.0 µM 89% | [13]; at 50.0 µM 82% | [14]; at 100.0 µM 91%
